Results on 30 compounds are retold here after ChEMBL document CHEMBL4513216, “Probing the Open Global Health Chemical Diversity Library for Multistage-Active Starting Points for Next-Generation Antimalarials” (ACS Infect Dis, 2020).

The whole screen tested about 65,000 compounds, of which about 2,100 (3.2%) showed an effect of 50% or more. The median lay at about -52%. Many of the other results were omitted from the sample, so strong results are more common in it than they were.

The subject of the test is Plasmodium falciparum. Kind of test: Screen against P. falciparum Asexual Blood Stage (ABS), at 5uM. As to conditions: tested at 5 uM. The format is functional, Dd2.
As for `CN(Cc1cccnc1)[C@@H]1CN(Cc2cnn(C)c2)[C@@H]2CCCO[C@H]12`, the INHIBITION was -11.9%.
In the case of `Cc1cc(C)n(CC2CN(CCOc3ccc(C#N)cc3)CCO2)n1` (stereo not given), the INHIBITION is listed as -114%.
Consider `CN1CCN(C(=O)c2cnsn2)c2cc(F)ccc21`, for which the INHIBITION is -79.3%.
In the case of `CC(=O)Nc1nc(C(=O)NCCOc2ccc(C)cc2)cs1` it was -4.82%; in that of `O=C(C1CCCC1)N1CCCC(c2cccc(-n3ccnc3)n2)C1` (stereo not given), -46.4%; in that of `CCS(=O)(=O)N1CCC2(CC1)CN(CC1CCOC1)c1ccccc12` (stereo not given), 23.6%.
On to `CN(Cc1ccco1)[C@@H]1CN(Cc2nccn2C)[C@@H]2CCCO[C@H]12`, for which the INHIBITION was -23.8%.
Regarding `COc1ccc(C[C@H]2CN(C3CCOCC3)CC[C@@H]2OCC2CC2)cc1`, the INHIBITION amounted to 60.9%.
For `CC(=O)N(Cc1ncc(C(C)C)o1)C1CCN(Cc2cc(C)no2)C1` (stereo not given), the INHIBITION turned out to be 59%.
For `CCOc1ncccc1CNC(=O)Nc1ccc(CC)cc1`, the INHIBITION is recorded as -138%.
Take `Cc1cnc(CN2CCN(c3nc(C)cs3)C(C)C2)cn1` (stereo not given): the INHIBITION is on record as -48.9%.
Consider `COCCN1C[C@@H]2CN(C(=O)[C@H]3CCCO3)C[C@@H]2C1=O`, for which the INHIBITION is -135%.
In the case of `Cc1cnn(CC(C)NCc2nc(-c3cccs3)no2)c1` (stereo not given) it was -73.4%.
Turning to `CNC(=O)CC1CC2(CCN(c3ncccn3)CC2)c2ccccc21` (stereo not given), the INHIBITION is -87%.
For the compound `COc1cc(N2C[C@@H]3COC[C@]3(COCc3ccncc3)C2)ncn1`, the INHIBITION was -1.95%.
`CC(C)CN1CCN(C(=O)CCn2cccn2)CC1`: the INHIBITION is 67.8%.
Turning to `Cc1nc(CC(=O)N2CCn3c(nnc3C(C)C)C2)cs1`, the INHIBITION is 51.5%.
Take `COc1cccc(CN(C)C(=O)CN2CC(n3nc(C)cc3C)C2)c1`: the INHIBITION is on record as 63.3%.
Turning to `COc1ccccc1N1CCN(C(=O)c2ccnc(N(C)C)c2)CC1`, the INHIBITION is given as 41.8%.
As for `COCCn1cnc2ccc(NC(=O)C3CC3)cc2c1=O`, the INHIBITION was -76%.
For `Cc1sc2ncnc(N3CCC(N(C)Cc4cnn(C)c4)CC3)c2c1C`, the INHIBITION was 23.5%.
Then `CCCNCc1cn(Cc2ccccc2)nc1-c1cccnc1`, with 60%; and `Cc1cccnc1CN1CCN(C(=O)c2cnn(C(C)C)c2)CC1`, with -15.2%; and `Cc1ccc(CN2Cc3c(C(=O)N(C)C)nn(C)c3C2)s1`, with -70.8%.
`CC(CN1CCCCCC1)NCc1cc(-c2ccco2)on1` (stereo not given): the INHIBITION is given as 18%.
`CN1CCCCC1c1ncc2c(n1)CCN(Cc1ccccc1Cl)C2` (stereo not given): the INHIBITION is 41.5%.
As for `CN(C)CCN1C[C@@H]2CN(c3ccccc3)C[C@@H]2C1=O`, the INHIBITION is given as -41.2%.
In the case of `c1ccc(OCC2CC3(CCN(CC4CCOCC4)CC3)CO2)nc1` (stereo not given) it was -83.4%.
Then `O=C(Nc1cccc(N2CCOCC2)c1)N[C@H](CO)c1ccccc1`, with -104%.
For `Cc1nnc2n1CCN(CCS(=O)(=O)c1ccc(Cl)cc1)C2`, the INHIBITION is recorded as -194%.
